This note sets out measurements from PubChem BioAssay (NCI).

Structures are written as SMILES. Compounds without any hit were thinned out: in the full panel of roughly 83,000, 20% have a hit.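 Cell lines were cultured in 96-well plates, exposed to a single compound concentration, and assessed for percent growth 48 hours later.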 Values without a mark were called inactive. Calls of active or inactive are those of the source. The calls were made as follows: active = growth percent below 10; inactive = the rest.

Among the test systems are NCI-H226 lung; NCI-H322M lung; HOP-62 NSCLC; NCI-H460 lung; HOP-92 NSCLC; NCI-H522 lung; A549/ATCC NSCLC; 786-0 renal; COLO 205 colon; DU-145 prostate; K-562 leukemia; MALME-3M melanoma; MDA-MB-231 breast; RXF 393 renal; SF-268 CNS; SF-295 CNS; SF-539 CNS; UACC-257 melanoma; M14 melanoma.
What all share (experiment): NCI-60 one-dose screen, 48 h (100 = growth as untreated, 0 = no growth, -100 = all killed)
Settings in all cases: 10 µM unless noted

As for `C=C(C)[C@@H]1CC[C@]2(C(N)=O)CC[C@]3(C)[C@H](CC[C@@H]4[C@@]5(C)CCCNC(C)(C)[C@@H]5CC[C@]43C)[C@@H]12`, the growth with NCI-H226 lung is 86.3%; in the experiment with NCI-H322M lung it was 101%; in the experiment with HOP-62 NSCLC, 91.4%; in the experiment on NCI-H460 lung it was 64%; in the experiment on HOP-92 NSCLC, 65.4%; with NCI-H522 lung it was 84.4%. The growth with A549/ATCC NSCLC is 65%; in the experiment with 786-0 renal, 87.2%; in the experiment with COLO 205 colon it was 69.3%; in the experiment on DU-145 prostate, 92.4%; in the experiment with K-562 leukemia, 7.26% (active); with MALME-3M melanoma, 75%. The growth is 62.4% with MDA-MB-231 breast; 72.4% in the experiment with RXF 393 renal; 85.8% in the experiment on SF-268 CNS; 80.9% in the experiment on SF-295 CNS; 65.4% with SF-539 CNS; 57.6% with UACC-257 melanoma. In addition, the growth in the experiment on M14 melanoma was 86.8%.
As for `COc1ccccc1Nc1nnc(-c2ccc(Cl)cc2)o1`, the growth in the experiment on NCI-H226 lung is 73.6%; in the experiment on NCI-H322M lung, 70.5%; in the experiment on HOP-62 NSCLC it was 47.4%; in the experiment with NCI-H460 lung, 16.1%; in the experiment with HOP-92 NSCLC it was 91.1%; in the experiment with NCI-H522 lung, 16.6%. In addition, the growth in the experiment on A549/ATCC NSCLC was 34.4%; with 786-0 renal, 75.8%; in the experiment on COLO 205 colon, 35.3%; in the experiment with DU-145 prostate, 72.3%; with K-562 leukemia, 11.7%; in the experiment on MALME-3M melanoma, 46.3%. The growth was 63.5% in the experiment with MDA-MB-231 breast; 74.6% with RXF 393 renal; 60.5% in the experiment with SF-268 CNS; 40.3% in the experiment on SF-295 CNS; 57.1% in the experiment on SF-539 CNS; 65.8% with UACC-257 melanoma. Also, the growth in the experiment on M14 melanoma was 21.7%.
For `CCc1c(C(=O)N[C@@H](C(=O)OCc2ccccc2)C(C)O)[nH]c2ccc(Cl)cc12` (stereo partly drawn), the growth with NCI-H226 lung was 21.7%; in the experiment with NCI-H322M lung, 75%; in the experiment on HOP-62 NSCLC it was 65.8%; in the experiment on NCI-H460 lung, 13.8%; in the experiment on HOP-92 NSCLC, 74.5%; in the experiment on NCI-H522 lung, 77.1%. The growth in the experiment on A549/ATCC NSCLC is 69.6%; with 786-0 renal it was 11.1%; in the experiment on COLO 205 colon, 48.7%; in the experiment with DU-145 prostate, 86.5%; in the experiment with K-562 leukemia, 104%; with MALME-3M melanoma it was 69.7%. Besides, the growth is 61.3% in the experiment on MDA-MB-231 breast; 83.8% in the experiment with RXF 393 renal; 84.3% in the experiment on SF-268 CNS; 52.1% in the experiment on SF-295 CNS; 71.4% in the experiment on SF-539 CNS; 109% in the experiment with UACC-257 melanoma. For the same molecule, the growth in the experiment on M14 melanoma is 88.3%.
As for `c1ccc(Sc2ncccn2)nc1`, the growth with NCI-H226 lung is 92.2%; in the experiment with NCI-H322M lung it was 111%; in the experiment with HOP-62 NSCLC, 100%; with NCI-H460 lung it was 103%; in the experiment on HOP-92 NSCLC it was 89%; with NCI-H522 lung, 91.6%. In addition, the growth in the experiment with A549/ATCC NSCLC is 103%; with 786-0 renal, 103%; in the experiment on COLO 205 colon, 116%; in the experiment with DU-145 prostate, 109%; in the experiment with K-562 leukemia, 90%; with MALME-3M melanoma, 111%. Also, the growth in the experiment on MDA-MB-231 breast was 109%; with RXF 393 renal it was 110%; in the experiment on SF-268 CNS it was 104%; with SF-295 CNS, 109%; in the experiment on SF-539 CNS, 96%; in the experiment with UACC-257 melanoma it was 99.2%. Further, the growth with M14 melanoma is 99.2%.
In the case of `C=C(C)[C@@H]1CC[C@]2(C(=O)N3CCN(C)CC3)CC[C@]3(C)[C@H](CC[C@@H]4[C@@]5(C)C/C(=C/c6ccco6)C(=O)C(C)(C)[C@@H]5CC[C@]43C)[C@@H]12`, the growth in the experiment with NCI-H226 lung was 86.4%; with NCI-H322M lung, 79.9%; in the experiment on HOP-62 NSCLC it was 73.6%; in the experiment with NCI-H460 lung, 64.9%; in the experiment with HOP-92 NSCLC, 55.7%; in the experiment with NCI-H522 lung it was 74%. Further, the growth in the experiment with A549/ATCC NSCLC is 60.6%; with 786-0 renal, 71.2%; in the experiment on COLO 205 colon, 74.6%; with DU-145 prostate, 84.3%; in the experiment with K-562 leukemia, 36.2%; with MALME-3M melanoma it was 66.8%. In addition, the growth was 58.8% in the experiment on MDA-MB-231 breast; 45.2% with RXF 393 renal; 68.9% with SF-268 CNS; 18.9% in the experiment with SF-295 CNS; 62% with SF-539 CNS; 48.6% in the experiment with UACC-257 melanoma. The growth in the experiment with M14 melanoma is 59.9%.
`O=S(=O)(Nc1nccs1)c1ccc(Nc2nc(-c3ccncc3)cs2)cc1`: the growth in the experiment with NCI-H226 lung was 102%; in the experiment on NCI-H322M lung, 126%; with HOP-62 NSCLC, 93.8%; with NCI-H460 lung, 99.3%; in the experiment with HOP-92 NSCLC, 96.9%; in the experiment with NCI-H522 lung, 97.6%. For the same molecule, the growth in the experiment with A549/ATCC NSCLC is 104%; in the experiment on 786-0 renal it was 97.8%; in the experiment with COLO 205 colon, 93.2%; in the experiment on DU-145 prostate it was 106%; in the experiment with K-562 leukemia, 109%; in the experiment with MALME-3M melanoma, 113%. Further, the growth in the experiment on MDA-MB-231 breast is 105%; in the experiment on RXF 393 renal, 110%; in the experiment on SF-268 CNS, 107%; in the experiment with SF-295 CNS, 120%; in the experiment with SF-539 CNS, 88.2%; in the experiment on UACC-257 melanoma, 109%. The growth in the experiment with M14 melanoma was 103%.
In the case of `C=C(C)[C@@H]1CC[C@]2(C(=O)OCCOCCOCC[P+](c3ccccc3)(c3ccccc3)c3ccccc3)CC[C@]3(C)[C@H](CC[C@@H]4[C@@]5(C)CC[C@H](C)C(C)(C)[C@@H]5CC[C@]43C)[C@@H]12`, the growth in the experiment on NCI-H226 lung was -70.9% (active); in the experiment with NCI-H322M lung, -98.1% (active); with HOP-62 NSCLC, -79.5% (active); in the experiment with NCI-H460 lung, -78% (active); in the experiment with HOP-92 NSCLC, -83.3% (active); with NCI-H522 lung, -80.6% (active). Besides, the growth with A549/ATCC NSCLC was -83.7% (active); with 786-0 renal it was -83.3% (active); in the experiment on COLO 205 colon, -82.2% (active); with DU-145 prostate it was -92.1% (active); in the experiment with K-562 leukemia, -65.7% (active); in the experiment on MALME-3M melanoma it was -79.4% (active). Moreover, the growth in the experiment on MDA-MB-231 breast is -74% (active); with RXF 393 renal it was -85.3% (active); in the experiment with SF-268 CNS, -74.5% (active); with SF-295 CNS, -87.5% (active); in the experiment on SF-539 CNS it was -90.3% (active); in the experiment on UACC-257 melanoma, -88.1% (active). Besides, the growth with M14 melanoma is -77.4% (active).
